This excerpt belongs to a sample that is enriched for hits.
Shiga toxin inh – Shiga toxin inhibition. Vero cells, Shiga toxin protein synthesis inhibition reporter. inhibition, % at 38.7 µM. 290,000 tested, 9.2% active. AID 2315; in the data active = inhibition mostly above about 28%, no sharp cut-off; inactive = mostly below about 43%; note: 0% is about no effect
Giardia FBPA inh – blocks Giardia fructose-bisphosphate aldolase activity. 290,000 tested, 0.71% active. purified Giardia FBPA. A8B2U2. Potency, µM (highest dose often 59.6 µM), inactives show top-dose activity, negative = inhibition, hits mostly inhibitors; note: potency is the fitted concentration of half-maximal effect; % is set by controls: 0 for no effect and ±100 for the full control effect; nearly all actives have a fitted effect of over 55% in size
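40 nM FBPA preincubated 10 min at RT with compound (up to 57.5 uM final), then substrate plus GAPDH/TPI/NAD/arsenate coupling and diaphorase/resazurin added. Fluorescence read after 20 min at RT, 525/598 nm.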
CHX counter – counter-screen hit for Shiga toxin inhibitors, cycloheximide | max response, % | cell reporter, cycloheximide protein synthesis inhibition counterscreen | 300,000 tested, 12% active | AID 2314; in the data active = max response mostly above about 13%, no sharp cut-off; inactive = mostly below about 14%; note: read at 38.3 µM for the half of the compounds with a filed dose; 0% is about no effect
Tb PYK inh – T. brucei pyruvate kinase inhibition; TbPYK enzyme, Kinase-Glo Plus ATP luminescence, 45 min; Potency, µM (top dose mostly 76.8 µM), inactives show at the top dose activity, negative = inhibition, usual class: inhibitors; 410,000 tested, 0.12% active; note: potency is the fitted concentration of half-maximal effect; % is set by controls: 0 for no effect and ±100 for the full control effect; nearly all actives have a fitted effect of over 50% in size
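Readout: single end-point luminescence (Kinase-Glo Plus, 10 min). Reaction conditions were TbPYK/substrate plus 130 uM ADP, 45 min at RT, pH 7.2 TEA buffer. No-enzyme wells served as controls, and data were normalized before concentration-response fitting.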
Sm TGR block – S. mansoni TGR enzyme inhibition | Potency, µM (doses to about 114 µM), without a hit: at the top dose activity change, negative = inhibition, most hits filed as inhibitors | purified TGR, DTNB reduction, TNB absorbance 405 nm | 360,000 tested, 3% active | Q962Y6; note: potency is the fitted concentration of half-maximal effect; % is set by controls: 0 for no effect and ±100 for the full control effect; nearly all actives have a fitted effect of over 60% in size
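Kinetic colorimetric format: TGR-catalysed, NADPH-driven DTNB reduction monitored via TNB absorbance. Enzyme dispensed at 20 nM; compound exposure 15 min at room temperature before reaction start.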
LmPK inhibitor – inhibitors of Leishmania mexicana pyruvate kinase | Q27686 | purified LmPK, Kinase-Glo ATP luminescence, 1 h | Potency, µM (highest dose often 57.5 µM), inactives show at the top dose activity change, negative = inhibition, most hits filed as inhibitors | 290,000 tested, 0.37% active | AID 1721; note: potency is the fitted concentration of half-maximal effect; % is set by controls: 0 for no effect and ±100 for the full control effect
Target sequence (Q27686 whole entry, looked up): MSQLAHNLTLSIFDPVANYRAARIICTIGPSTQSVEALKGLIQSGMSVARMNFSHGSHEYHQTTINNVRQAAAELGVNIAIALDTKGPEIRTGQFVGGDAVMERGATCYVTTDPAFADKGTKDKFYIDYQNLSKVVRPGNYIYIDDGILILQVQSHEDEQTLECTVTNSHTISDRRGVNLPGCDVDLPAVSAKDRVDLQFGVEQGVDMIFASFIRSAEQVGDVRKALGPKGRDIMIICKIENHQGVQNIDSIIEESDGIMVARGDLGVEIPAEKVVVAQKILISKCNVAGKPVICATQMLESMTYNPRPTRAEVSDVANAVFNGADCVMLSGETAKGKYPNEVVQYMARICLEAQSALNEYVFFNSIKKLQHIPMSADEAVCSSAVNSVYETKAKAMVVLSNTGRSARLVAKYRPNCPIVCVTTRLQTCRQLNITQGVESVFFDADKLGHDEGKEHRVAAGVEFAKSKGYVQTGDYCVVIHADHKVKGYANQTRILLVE
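Screened at intermediate enzyme activity to detect both inhibitors and activators: LmPK at 0.1 nM, with a 0.5 nM enzyme column as activation reference. PEP 0.5 mM, ADP 0.1 mM; ATP detected by luminescence after 1 h.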
* hit, by the source's call; ? = inconclusive; / = no result shown; [ ] = remark or other dose. Unless noted, calls come from the whole dose curve; as a rule, active = well fitted curve in the direction sought with a large enough effect; inconclusive = small, poorly fitted or top-dose-only effect, or another doubt; inactive = no such curve, though single readings can be large; an effect the other way counts as inactive or inconclusive.

SMILES | Shiga toxin inh | Giardia FBPA inh | CHX counter | Tb PYK inh | Sm TGR block | LmPK inhibitor
Cc1cc(C)n(-c2nc(NCC(C)O)c3c4c(sc3n2)CCCC4)n1 (centres undefined) | 32.0 | -10.9% | 16.3* | 2.3% | 10.2%[11.4 µM] | 9.9%
COc1cccc(/C=C/C(=O)Nc2ccc3c(c2)OCCO3)c1OC | 88.0* | -16.0% | 26.9* | 2.3% | -9.6% | -24.0%
O=C(Oc1ccccc1/C=C\C(=O)c1cc2ccccc2o1)c1ccccc1 | 90.3* | -7.7% | 35.0* | -7.9% | -6.4% | -3.0%
CCOc1ncccc1C(=O)OCC(=O)NC1CCCCC1 | / | / | / | -4.3% | / | /
COc1cc(Nc2ccccc2Cl)c([N+](=O)[O-])nc1[N+](=O)[O-] | -12.2 | -7.7% | -1.2 | 4.3% | 39.8µM* | 13.9%
COc1ccc(C)cc1NC(=O)c1cc(S(=O)(=O)N2CCC(C)CC2)ccc1F | / | / | / | -1.1% | 1.8% | /
CCOC(=O)c1ccc(CNC(=O)c2cc(COc3ccccc3SC)on2)o1 | 74.2* | / | 34.3* | 2.8% | -0.3% | 0.2%
CC(=O)Nc1ccccc1OCC(=O)c1cc(C)n(Cc2cccs2)c1C | 126.7* | 0.3% | 66.3* | 4.1% | 7.6% | 3.9%
Cc1cc(C)cc(NC(=S)NCc2cccs2)c1 | 25.9* | 1.6% | -1.9 | -15.2% | -21.1% | 3.1%
CCOC(=O)c1ccc(NC(=O)Cn2c(=O)cc(C(F)(F)F)c3c(C)nn(C)c32)cc1 | / | / | / | 1.7% | 16.4% | /
Oc1[nH]c2ccccc2c1N=Nc1nncc2ccccc12 | 60.4* | -19.9% | 34.9* | -9.8% | -23.9% | ?
Oc1ccccc1C1NN=C(c2ccccc2)S1 (centres undefined) | 56.1* | ? | 33.2* | -8.4% | -6.2% | -12.8%
Cc1ccc(-c2csc(NC(=O)c3cccc(C)c3)c2C(=O)O)cc1 | / | / | / | 5.4% | / | /
Cc1ccc(-c2csc(NC(=O)CN3CCOCC3)n2)cc1C | 24.3 | -23.4% | 21.4* | 0.6% | 16.6% | -2.2%
CCn1c(=O)cc(OCC(=O)Nc2ccccc2Cl)c2ccccc21 | / | / | / | -9.4% | -0.7% | /
CCc1nnc(NC(=O)CSc2ccc(-c3nc4ccccc4[nH]3)cn2)s1 | 82.9* | -0.8% | 26.5* | 0.2% | 12.6% | -2.6%
COc1cccc(/C=N/n2c(C3CCCCC3)n[nH]c2=S)c1OC | -0.4 | 9.2% | -1.3 | 5.62µM* | -5.0% | 0.3%
O=C(Nc1ccncc1)Nc1ccccn1 | 60.2 | 1.7% | -3.5 | 3.5% | -0.6% | -4.3%
COc1ccc(S(=O)(=O)NC(=O)C2(C)CCN2C(=O)C2CCCCC2)cc1OC (centres undefined) | / | / | / | 0.1% | / | /
O=C(CCS(=O)(=O)c1ccccc1Cl)NCc1ccc(F)cc1 | 26.4 | 7.9% | 10.9 | -12.3% | 31.6µM* | 6.8%
COc1ccc(OCC(=O)N2CCN(C(=O)c3cccc(OC)c3)CC2)cc1 | / | / | / | -4.5% | 1.7% | /
O=C(O)C1=CC2C=C(Cl)C=CC2OC1=O (centres undefined) | / | / | / | 2.5% | / | /
CCOC(=O)CNC(=O)CSc1ncnc2c1cnn2-c1ccc(Cl)cc1 | -3.6 | 1.9% | -3.3 | 0.5% | -26.1% | -0.6%
O=C(Nc1ccccc1)c1ccc(-c2ccc([N+](=O)[O-])cc2)o1 | 68.8* | -0.3% | 31.3* | -10.3% | 3.55µM* | 5.1%
O=C1OC(Nc2nc(-c3ccc(F)cc3)cs2)c2ccccc21 (centres undefined) | 16.2 | -1.4% | 7.0 | -0.6% | 3.98µM* | 7.7%
SMILES | Shiga toxin inh | Giardia FBPA inh | CHX counter | Tb PYK inh | Sm TGR block | LmPK inhibitor
Cn1c(Cc2ccccc2)nnc1SCC(=O)NC1CCCC1 | 3.1 | / | -1.0 | 2.3% | -0.8% | 0.6%
Cc1nc(NC(=S)NC(=O)c2cccs2)sc1C(=O)N(C)C | 23.4 | ? | 9.5 | -10.5% | -25.7% | -6.5%
COc1ccc(NC(=O)CCS(=O)(=O)c2cccc3nonc23)cc1 | 3.7 | 2.1% | 13.3 | -1.9% | ? | -6.1%
CC(=O)Cc1nsc(NC(=O)c2ccc(-c3ccc(Cl)c(C(F)(F)F)c3)o2)n1 | 20.1 | 4.6% | -1.3 | -2.0% | -0.3% | -0.3%
CCCN(Cc1nnc(-c2cccs2)o1)C(=O)CN1C(=O)NC2(CCCCC2C)C1=O (centres undefined) | / | / | / | 0.0% | -2.0% | /
O=S(=O)(c1ccccc1)c1ncc(C(F)(F)F)cc1O | -7.2 | 1.5% | -4.6 | 11.7% | -7.7% | 5.9%
Cc1c(C(=O)Nc2ccc(Br)cc2)cnn1C | 130.3* | -7.7% | 77.7* | -5.0% | 2.3% | 2.0%
Cc1ccc(S(=O)(=O)N2CCN(C(=O)/C=C/c3ccco3)CC2)cc1 | -4.5 | 1.4% | 2.2 | 0.6% | 50.1µM* | 6.0%
COc1ccc(C(CNC(=O)CNC(=O)c2cccc(C)c2)N2CCCCC2)cc1 (centres undefined) | / | / | / | 2.0% | / | /
COc1ccccc1C(=O)NNC(=O)CN(C)S(=O)(=O)c1ccc(Cl)cc1 | / | / | / | 2.6% | / | /
C/C(=N\NC(=O)c1c(Cl)c(C)nn1C)c1ccc(NC(=O)C2CCC2)cc1 | 18.3 | / | -3.1 | 2.5% | 0.0% | -3.6%
Cc1cc(C)c(NS(=O)(=O)c2ccccc2)c(C)c1NS(=O)(=O)c1ccccc1 | / | / | / | -8.2% | / | /
COc1ccccc1OCC(=O)N(Cc1ccc(Cl)cc1)CC1CCCO1 (centres undefined) | / | / | / | -0.5% | -5.5% | /
O=C(NCC1CCCO1)c1csc2c1CCCC2 (centres undefined) | 30.9 | -8.3% | 39.8* | -2.0% | -6.2% | -6.5%
COCCCN=Cc1c(-c2ccccc2)[nH]n(-c2nc3ccccc3s2)c1=O | 42.5 | -1.1% | 16.2* | 0.8% | 8.8% | 1.3%
O=c1nc2sc3ccccc3n2c(=O)n1-c1ccc(Cl)cc1 | 22.4 | 4.1% | 29.3* | 6.9% | 11.7% | 0.7%
CCC(=O)Nc1ccc(C(=O)Nc2ccc3c(c2)OCO3)cc1 | 6.1 | 1.8% | 15.3 | -6.8% | -26.9% | -1.3%
CCOc1ccc(CCNC(=O)CCn2c(=O)c3cccn3c3cccnc32)cc1 | / | / | / | -1.6% | 0.6% | /
CC1(C)CC(=O)C(CC2=C(O)CC(C)(C)CC2=O)=C(O)C1 | 16.2 | -5.0% | -2.1 | -25.7% | 2.82µM* | -0.4%
O=c1cc(-c2ccccc2)oc2ccc(O)cc12 | 64.1* | 0.7% | 31.9* | -1.8% | -0.4% | -12.0%
O=C(c1cccnc1)N1CCN(c2ccc(Cl)cc2)CC1 | 5.3 | 8.9% | -2.6 | -24.9% | 0.2% | -5.8%
CCCOc1ccc(N/C=C/C(=O)c2ccc(OC)c(OC)c2)cc1 | 11.2 | 22.3% | -0.9 | -3.2% | -4.2% | 0.6%
CCOC(=O)c1ccc(NC(=O)Cn2nnc3ccccc32)cc1 | 91.8* | 4.6% | 32.2* | -0.6% | 0.1% | -0.2%
COc1ccc(NC(=O)c2ccc(-n3c(C)ccc3C)cc2)c(OC)c1 | 5.4 | 0.0% | -1.8 | 0.3% | 28.2µM* | -3.5%
Cc1ccc(-c2noc(CCC(=O)N3CCCC3)n2)cc1 | 45.5* | -2.9% | 27.3* | -0.5% | 0.0% | 0.9%
Cc1ccc(NC(=S)Nc2ccc3cn[nH]c3c2)cc1C | -2.9 | -4.5% | 10.0 | -7.0% | -8.7% | 3.9%
